Non-standard residues stand in square brackets, D forms with d. Residues, ends and D or L forms follow the SMILES beside them. Orn = NCCC[C@H](N)C(=O)O
Test: qHTS profiling of inhibitors of Plasmodium falciparum (HB3) proliferation (acoustic dispense)
Settings: P. falciparum HB3 in erythrocytes, SYBR Green, 72 h; at 49.8 µM (top of the series) unless noted
Text: Plasmodium falciparum is a virulent malarial parasite that kills 1-2 million people worldwide each year. Transmitted by mosquitoes, the sporozoite form of the parasite enters the blood stream to infect hepatocytes, where they become merozoites that infect red blood cells (erythrocytes). Within erythrocytes, merozoites begin a […] cycle of growth and division, after which the parasite is released to infect new red blood cells. Gametocytes, which form within erythrocytes as well, circulate in the bloodstream and are ingested by the mosquito, thereby completing the life cycle. To profile malarial isolates for differential chemical responses and to identify inhibitors of malarial growth, an assay that measures P. falciparum growth and replication within erythrocytes was employed. This assay uses a DNA binding fluorescent dye (SYBR Green) to detect parasite DNA following cell lysis. Because mature erythrocytes lack DNA, only Plasmodium-derived DNA is detected.
The SYBR Green viability assay was adapted from a method described previously (Plouffe et al., 2008). For screening 3 ul culture medium was dispensed into 1536 well black clear bottom plates (Aurora Biotechnologies) using a Multidrop Combi (Thermo Fisher Scientific Inc.), 23 nL of compounds in DMSO were added by an acoustic dispenser (EDC Biosystems), and 5 ul of erythrocytes infected with P. falciparum (0.3% parasitemia, 2.5% hematocrit final concentration) were added. The plates were incubated at 37 C in a humidified incubator in 5% CO2 for 72 h, and 2 ul lysis buffer (20 mM Tris HCl, 10 mM EDTA, 0.16% saponin, 1.6% triton X, 10X SYBR Green I supplied as 10,000X […] by Invitrogen) was added to each well. The plates were mixed for 25 sec with gentle shaking and incubated overnight at room temperature in the dark. The following morning, fluorescence intensity at 485(14) nm excitation and 535(25) nm emission wavelengths was measured on an EnVision (Perkin Elmer) plate reader. Plate reads were normalized relative to the control inhibitor (0.29 uM artemisinin) and vehicle (DMSO) wells present on each plate and then corrected by an algorithm using vehicle-only control plates at the beginning and end of the compound plate stack.

Row | SMILES | activity (normalised, proliferation)
1 | Nc1cccc(-c2csc(NC(=O)CCCCCCC(=O)NO)n2)c1 | -0.958%
2 | O=C(Nc1ccc([N+](=O)[O-])cc1Cl)c1cc(Cl)ccc1O | 99.3%
3 | NC1CCC(Nc2nc(Nc3ccc(C(=O)N4CCCCC4)cc3)c3ncn(-c4cccc(F)c4)c3n2)CC1 (stereo not given) | -0.546%
4 | CCC(C=C[C@@H]1OC(=O)C=C[C@H]1C)=C[C@H](C)CC=CC(C)=C[C@@H](C)C(=O)[C@@H](C)[C@H](O)[C@@H](C)CC(C)=CC(=O)O | 105% [at 1.88 µM]
5 | COc1ccc(-c2ccc3ncc4c(c3c2)n(-c2ccc(N3CCNCC3)c(C(F)(F)F)c2)c(=O)n4C)cn1 | 5.42%
6 | CCc1cc(Nc2nccc(-c3c(-c4ccc(OC)c(C(=O)Nc5c(F)cccc5F)c4)nc4ccccn34)n2)c(OC)cc1N1CCC(N2CCN(S(C)(=O)=O)CC2)CC1 | 0.0178%
7 | CCOC(=O)[C@H](CCc1ccccc1)N[C@H]1CS[C@H](c2cccs2)CN(CC(=O)O)C1=O | 67.9%
8 | COc1ncc(-c2ccc3nccc(-c4ccnnc4)c3c2)cc1NS(=O)(=O)c1ccc(F)cc1F | -1.51%
9 | CCCCCCCCCCOc1cc2c(=O)c(C(=O)OCC)c[nH]c2cc1OCC | -0.332%
10 | COc1ncnc(NS(=O)(=O)c2ccc(N)cc2)c1OC | 102%
11 | CCCC[C@@H]1C[C@@H](C(=O)NC([C@H](C)Cl)[C@H]2O[C@H](S)[C@H](O)[C@@H](O)[C@@H]2O)N(C)C1 (stereo not given in full) | 3.44%
12 | CCC[C@H](Nc1nc(-c2ccc(NC(=O)NCC)c(OC)c2)ncc1C)c1cccnc1 | -0.168%
13 | CN[C@@H](C)C(=O)N[C@H]1CCCC[C@H]2CC[C@@H](C(=O)N[C@@H](c3ccccc3)c3cn(CCCCc4ccc(CCCCn5cc([C@@H](NC(=O)[C@@H]6CC[C@@H]7CCCC[C@H](NC(=O)[C@H](C)NC)C(=O)N76)c6ccccc6)nn5)cc4)nn3)N2C1=O | 0.411%
14 | CS[C@H]1SC[C@@H]2C(=O)N(C)[C@H](C(C)C)C(=O)OC[C@H](NC(=O)c3cnc4ccccc4n3)C(=O)N[C@H](C)C(=O)N(C)[C@@H]1C(=O)N(C)[C@H](C(C)C)C(=O)OC[C@H](NC(=O)c1cnc3ccccc3n1)C(=O)N[C@H](C)C(=O)N2C | 1.22%
15 | Clc1ccc2c(N3CCN(CCCN4CCN(c5ccnc6cc(Cl)ccc56)CC4)CC3)ccnc2c1 | -2.19% [at 23.2 µM]
16 | O[C@H](c1cc(C(F)(F)F)nc2c(C(F)(F)F)cccc12)[C@H]1CCCCN1 | 3.25% [at 23.2 µM]
17 | CC(C)C[C@H](NC(=O)[C@H](CCc1ccccc1)NC(=O)CN1CCOCC1)C(=O)N[C@@H](Cc1ccccc1)C(=O)N[C@@H](CC(C)C)C(=O)[C@@]1(C)CO1 | 0.732%
18 | CCC(=O)N1CCN(c2ccc(-n3c(=O)ccc4cnc5ccc(-c6cnc7ccccc7c6)cc5c43)cc2C(F)(F)F)CC1 | 0.244%
19 | CCCCN(CCCC)CCC(O)c1cc2c(Cl)cc(Cl)cc2c2cc(C(F)(F)F)ccc12 (stereo not given) | -0.0223% [at 23.2 µM]
20 | COc1cc2nc(N3CCCN(C)CC3)nc(NC3CCN(Cc4ccccc4)CC3)c2cc1OC | -1.22%

Row | SMILES | activity (normalised, proliferation)
21 | CC(C)n1nc(-c2ccc3oc(N)nc3c2)c2c(N)ncnc21 | -0.709%
22 | CC(C)C[C@@H]1NC(=O)[C@H](CCCN)NC(=O)[C@H](C(C)C)NC(=O)[C@@H]2CCCN2C(=O)[C@@H](Cc2ccccc2)NC(=O)[C@H](CC(C)C)NC(=O)[C@H](CCCN)NC(=O)[C@H](C(C)C)NC(=O)[C@@H]2CCCN2C(=O)[C@@H](Cc2ccccc2)NC1=O (cyclo(V[Orn]L[dF]PV[Orn]L[dF]P)) | 3.19%
23 | Nc1ccc(-c2ccc3ncc4ccc(=O)n(-c5cccc(C(F)(F)F)c5)c4c3c2)cn1 | -1.37%
24 | Cn1cc(CNCC2CCN(c3ncc(C(=O)NO)cn3)CC2)c2ccccc21 | -0.786%
25 | CO[C@H]1C=CO[C@@]2(C)Oc3c(C)c(O)c4c(O)c(c(C=NN5CCN(C)CC5)c(O)c4c3C2=O)NC(=O)C(C)=CC=C[C@H](C)[C@H](O)[C@@H](C)[C@@H](O)[C@@H](C)[C@H](OC(C)=O)[C@H]1C | -0.914% [at 16.5 µM]
26 | COc1cc([C@@H]2c3cc4c(cc3[C@@H](O[C@@H]3O[C@@H]5CO[C@@H](c6cccs6)O[C@@H]5[C@H](O)[C@@H]3O)[C@H]3COC(=O)[C@H]23)OCO4)cc(OC)c1O | -0.0351%
27 | c1cncc(CN2CCC(n3ncc4c(N5CCOCC5)nc(-c5ccc6[nH]ccc6c5)nc43)CC2)c1 | -0.669%
28 | CS(=O)(=O)CCNCc1ccc(-c2ccc3ncnc(Nc4ccc(OCc5cccc(F)c5)c(Cl)c4)c3c2)o1 | 7.39%
29 | CCN(CC)CCCC(C)Nc1ccnc2cc(Cl)ccc12 (stereo not given) | -0.388%
30 | COc1ccc(-c2nc(N3CCOCC3)c3sc(CN(C)c4ncc(C(=O)NO)cn4)cc3n2)cn1 | -1.14%
31 | Cn1cc(C2=C(c3c4n(c5ccccc35)CCC(CN)C4)C(=O)NC2=O)c2ccccc21 (stereo not given) | -0.862%
32 | FC(F)c1nc2ccccc2n1-c1nc(N2CCOCC2)nc(N2CCOCC2)n1 | 25.3%
33 | CN(C)c1ccc(C(=C2C=CC(=[N+](C)C)C=C2)c2ccc(N(C)C)cc2)cc1 | 108%
34 | Cc1[nH]c2ccccc2c1CCNCc1ccc(C=CC(=O)NO)cc1 | -2.24%
35 | CCN[C@H]1C[C@H](C)S(=O)(=O)c2sc(S(N)(=O)=O)cc21 | 37.3%
36 | CC(Sc1nc2ccccc2[nH]1)C(=O)NN=Cc1cc(Br)ccc1O (stereo not given) | -0.944% [at 4.15 µM]
37 | CC[C@]1(O)C[C@H]2CN(CCC3=c4ccccc4=N[C]3[C@@](C(=O)OC)(c3cc4c(cc3OC)N(C)[C@H]3[C@@](O)(C(N)=O)[C@H](O)[C@]5(CC)C=CCN6CC[C@]43[C@@H]65)C2)C1 | 2.35%
38 | C[C@H]1c2cccc(O)c2C(O)=C2C(=O)[C@]3(O)C(O)=C(C(N)=O)C(=O)[C@@H](N(C)C)[C@@H]3[C@@H](O)[C@@H]21 | 2.34%
39 | CC(C)[C@H](C(=O)Nc1ccc(C(=O)NO)cc1)c1ccccc1 | -0.656%
40 | COc1cc2c(Oc3ccc(NC(=O)C4(C(=O)Nc5ccc(F)cc5)CC4)cc3F)ccnc2cc1OCCCN1CCOCC1 | 17.9%

Reference: PubChem BioAssay AID743366 (National Center for Advancing Translational Sciences (NCATS), 2014)
